From PubChem BioAssay (NCI)
The panel holds about 79,000 compounds, 15% with a hit somewhere; the sample as a whole holds those more often. Unmarked numbers belong to inactive results. Calls of active or inactive are those of the source. Rule as the data show it: active = growth inhibition above about 70%; inactive = the rest.

How the values were obtained:
[1] = NCI Yeast Anticancer Drug Screen. Data for the rad50 strain (AID 155);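 also: 0% = growth of vehicle-only cultures of the same strain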; conditions: S. cerevisiae rad50 strain growth inhibition, hits give high values; at 50.0 µM unless noted
In short: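 DNA repair mutant yeast, compound exposure, growth read-out; inhibition is taken relative to vehicle.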

[2] = NCI Yeast Anticancer Drug Screen. Data for the mec2-1 strain (AID 157); conditions: S. cerevisiae mec2-1 strain, hits give high values; at 50.0 µM unless noted
In short: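 Cells of the genetically defined mec2-1 yeast strain are incubated with test compound. Inhibition of growth is calculated against vehicle-treated controls.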

[3] = NCI Yeast Anticancer Drug Screen. Data for the sgs1 mgt1 strain (AID 161);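 also: 0% = growth of cultures given vehicle only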; conditions: S. cerevisiae sgs1 mgt1 strain, hits give high values; at 50.0 µM unless noted
In short: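 Mutant yeast exposed to compound; growth scored against vehicle-only wells.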

[4] = NCI Yeast Anticancer Drug Screen. Data for the cln2 rad14 strain (AID 165);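 also: 0% = growth equal to vehicle treated cultures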; conditions: S. cerevisiae cln2 rad14 strain, hits give high values; at 50.0 µM unless noted
In short: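 The screen exposed genetically defined yeast (cln2 rad14) to test compounds and scored growth inhibition relative to vehicle-treated controls.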

[5] = NCI Yeast Anticancer Drug Screen. Data for the bub3 strain (AID 167); conditions: S. cerevisiae bub3 mutant strain, hits give high values; at 50.0 µM unless noted
In short: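 In this screen, a yeast mutant lacking normal mitotic checkpoint function is challenged with compound. Relative growth versus vehicle gives the inhibition value.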

[6] = NCI Yeast Anticancer Drug Screen. Data for the mlh1 rad18 strain (AID 175); conditions: S. cerevisiae mlh1 rad18 strain growth inhibition, hits give high values; at 50.0 µM unless noted
In short: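 Compound-treated yeast growth, normalised to vehicle controls. Strain bears defined DNA repair mutations.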

SMILES | growth inhibition [1] | growth inhibition [2] [%] | growth inhibition [3] [%] | growth inhibition [4] | growth inhibition [5] | growth inhibition [6]
CCOC(=O)C(=CNC(=S)N=Nc1c(O)[nH]c2ccccc12)C(=O)OCC | -58.4% | -69.2 | -45 | 2.85% | -36.9% | -25.8%
Cc1ccc(C(=O)NNC(=O)c2ccc(C)cc2)cc1 | -10.5% | -18.4 | -11.1 | 2.8% | -10.9% | -5.15%
COc1ccccc1C(O)C(C)C (configuration not stated) | -17.6% | -11.3 | 3.9 | -15.8% | -5.25% | -24.1%
O=C(O)c1ccc(/C=N/N=C2c3ccccc3-c3ccccc32)cc1 | 66.6% | 35.5 | 41 | 72.1% (active) | -4.5% | 64.2%
Cc1no[n+]([O-])c1/C=N/NS(=O)(=O)c1ccccc1 | 2.25% | -17.6 | -12.9 | -6.05% | -2.7% | -23.1%
C=CCSC[C@H](NC(=O)COc1ccccc1)C(=O)NC(C(=O)OCc1ccc([N+](=O)[O-])cc1)=C(C)C | 45.8% | 26.6 | 24.6 | 31.1% | 39.4% | 14.4%
COc1cccc(/C=C/c2ccnnc2)c1 | 4.3% | -2.8 | -7.55 | -7.65% | 16.9% | -3.85%
CCCSCCC(NC(=O)c1ccccc1)C(=O)O (configuration not stated) | -14.6% | -10 | -10.1 | -12.9% | -15.2% | -26.4%
c1ccc(C2(c3ccc(C4(c5ccccc5)Oc5ccccc5S4)[nH]3)Oc3ccccc3S2)cc1 (configuration not stated) | 20.4% | -12.2 | -4.4 | 11.6% | -16.7% | 20.2%
CCC[C@@H]1C(=O)N=C(N)N1C(=O)OCc1ccccc1 | 18.6% | 8.4 | 7.75 | 1.8% | -5.8% | 2.5%
C(CCCC1CO1)CCC1CO1 (configuration not stated) | 24.5% | 18.3 | 17.7 | -36.5% | 11.1% | 7.65%
Cc1ccc(S(=O)(=O)N2CCC(CCl)N(S(=O)(=O)c3ccc(C)cc3)CC2CCl)cc1 (configuration not stated) | 18.1% | 3.6 | 0.95 | -9.05% | 3.45% | 7.8%
CCCCOC(=O)c1ccccc1C(=O)Nc1ccccc1 | 7.6% | 12.6 | 2 | 2.1% | 4.4% | -19.7%
O=[N+]([O-])c1cc(N(c2ccccc2)c2ccccc2)c(Cl)cc1Cl | -8.35% | -16.1 | -27.1 | -2.55% | 5.5% | -3%
O=C1C(c2ccccc2)=C(c2ccccc2)C1(Cl)Cl | -5.95% | -6.1 | 44.3 | 37.6% | 17.9% | 88.4% (active)
CCOC(=O)C1=C(O)c2ccccc2C(=O)C1=O | 7.35% | 3.8 | 21.6 | 11.3% | 13.2% | 8.95%
N#C/C(=C\c1cccc2ccccc12)c1ccc(Cl)cc1 | -11.8% | -12.9 | -6.65 | -13.7% | -2.6% | -1.85%
CC1=Nc2ccccc2S/C1=C(/C)NNS(=O)(=O)c1ccc(C)cc1 | 10.1% | -0.05 | 0.25 | -6.3% | 7.75% | 18.1%
Cc1cc(C)[nH]c(=O)c1 | 9.2% | 0.75 | -2.75 | 3.8% | 20.1% | 4.4%
CCCNCCC | 2.1% | -5.4 | 14.5 | -12.4% | 4.2% | 1.65%
COc1cc(OC)c(-c2nc3ccccc3c(=O)o2)cc1OC | 4.9% | 1 | -3.65 | 0.9% | -0.75% | 7.75%

SMILES | growth inhibition [1] | growth inhibition [2] [%] | growth inhibition [3] [%] | growth inhibition [4] | growth inhibition [5] | growth inhibition [6]
O=C(OCc1ccccc1)C1CCN1C(c1ccccc1)c1ccccc1 (configuration not stated) | 7.85% | 13.5 | 5.5 | -25.6% | 11.2% | -7.8%
COc1ccc2[nH]c3c(=O)[nH]ncc3c2c1 | -1.9% | -0.95 | -7.5 | -3.05% | 9.8% | 9.05%
CCCCCCCCCC=O | -2.05% | 8 | -11.5 | 10.6% | 23.7% | 6.8%
CC(=O)Oc1ccc2c(c1)[nH]c1c3ccc(OC(C)=O)cc3oc(=O)c21 | -21.4% | -26.9 | -8.05 | 5.8% | -2.85% | -13.7%
CSc1ccc(C(C)=O)cc1 | 13.6% | 5.9 | 5.95 | 4.6% | 1.55% | 3%
O=C(Nc1ccc(Cl)cc1)NC1OC(=O)C(Cl)=C1Cl (configuration not stated) | 23.4% | 9.3 | 8.55 | -17.9% | 3.5% | 23.1%
O=C(O)Cc1ccc(O)cc1 | 6.25% | -25.6 | 8.6 | 8.45% | -11.7% | 1.75%
C=CCCCCCCCCCCCCCCCC | -24% | -49 | -23.1 | -13.2% | -27.6% | -9.2%
CC(N)(CC(O)(C(F)(F)Cl)C(F)(F)Cl)C(=O)O (configuration not stated) | -48.1% | -37.7 | -33.4 | -9.25% | -13.7% | -28.8%
CSc1ccc(C)cc1 | 30.6% | -15.2 | -24.5 | -21.6% | -9.35% | 26.7%
CCCc1onc(-c2noc(CCC)c2CC)c1CC | 15.8% | -6.65 | -1.9 | 9.85% | -19.4% | 15.7%
Nc1ncnc2c1c(-c1nnc(-c3ccccc3)c(-c3ccccc3)n1)cn2C1OC(CO)C(O)C1O (configuration not stated) | 44.1% | -2.8 | 38 | -13.3% | -4.25% | 9.9%
Cc1cc(C(=O)C(C#N)=Nc2ccc(N(C)C)cc2)c(CN2C(=O)c3ccccc3C2=O)c(=O)n1C | 22.9% | -12.1 | 19.3 | -28.1% | -6.15% | 5.95%
Cc1ccccc1-c1nc2c(N)nc(N)nc2nc1N | -4.2% | -12.8 | -23.6 | -18.9% | -36.9% | -62%
Cc1ccc(/C=C2\CCCC\C2=N\O)cc1 | 5.15% | -7 | 2.3 | -10.2% | -22.6% | 2.15%
C=C1CC[C@@H](C)[C@](C)(CCc2ccoc2)C/C=C\C=C/1C(=O)O | 23.7% | 30.8 | 18.6 | 48.1% | 25.6% | 61.6%
Cc1nc2[nH]ncc2c(=O)n1-c1ccccc1Cl | 6% | -4.1 | 5.95 | 5.35% | 3.75% | 9%
CC1CCCCN1P(c1ccccc1)N1CCCCC1C (configuration not stated) | 28.5% | 16.9 | 18.5 | 24.1% | 35% | 22.7%
COc1ccc(CC(C)NN)cc1 (configuration not stated) | 93% (active) | 56.7 | 50.2 | 95.7% (active) | 99.2% (active) | 98.5% (active)
Cc1nnc(N)nc1C | 33% | 9.5 | -10.1 | -0.8% | -1.3% | 13.6%
COC(=O)/C=C(/Sc1nc(Cl)c(Cl)nc1N)C(=O)OC (tested in a mixture with another compound) | -15.1% | -6.25 | 10.7 | -4.3% | -29.5% | -24.6%
